Common to all, as to type: functional
Test [1] has as its target Solute carrier family 2, facilitated glucose transporter member 1 (Homo sapiens) (UniProt P11166). Nature of the test: ST_JUDE_LEISH: Cytotoxicity at 2uM final concentration against transgenic Leishmania Mexicana promastigotes LmGLUT1 that are glucose transport deficient and complemented with the human glucose transporter GLUT1. Activity is measured by DNA content using SYBR green in vitro.

Test [2] has as its target Hexose transporter 1 (Plasmodium falciparum) (UniProt O97467). Nature of the test: ST_JUDE_LEISH: Cytotoxicity at 2uM final concentration against transgenic Leishmania Mexicana promastigotes LmPfHT that are glucose transport deficient and complemented with the Plasmodium falciparum hexose transporter. Activity is measured by DNA content using SYBR green in vitro.
Test [3] has as its target Glucose transporter (Leishmania mexicana) (UniProt O61059). Nature of the test: ST_JUDE_LEISH: Cytotoxicity at 2uM final concentration against transgenic Leishmania Mexicana promastigotes LmGT2 that are glucose transport deficient and complemented with the L. Mexicana glucose transporter 2. Activity is measured by DNA content using SYBR green in vitro.

Where “and” joins values, the source holds several entries; their conditions need not be identical. Equal entries are not always repeated.

Solute carrier family 2, facilitated glucose transporter member 1 (Homo sapiens), sequence (P11166 whole entry): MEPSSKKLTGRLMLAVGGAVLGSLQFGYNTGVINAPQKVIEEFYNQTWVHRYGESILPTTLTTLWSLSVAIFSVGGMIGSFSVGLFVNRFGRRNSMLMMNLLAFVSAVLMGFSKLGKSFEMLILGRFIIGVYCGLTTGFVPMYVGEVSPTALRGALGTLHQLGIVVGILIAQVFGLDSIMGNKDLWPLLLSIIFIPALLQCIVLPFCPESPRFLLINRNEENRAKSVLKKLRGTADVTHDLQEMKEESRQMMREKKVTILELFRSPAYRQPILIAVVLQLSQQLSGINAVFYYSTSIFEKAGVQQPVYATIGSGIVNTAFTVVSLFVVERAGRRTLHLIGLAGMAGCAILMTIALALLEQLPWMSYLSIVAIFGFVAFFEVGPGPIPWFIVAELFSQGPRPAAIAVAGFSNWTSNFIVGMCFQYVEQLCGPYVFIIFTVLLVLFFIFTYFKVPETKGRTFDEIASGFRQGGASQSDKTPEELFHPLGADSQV

Regarding `CC[C@H]1CN2CC[C@H]1C[C@H]2[C@H](O)c1cc(-c2ccccc2F)nc2ccc(OC)cc12`, the inhibition (commonly the drop in the measured response relative to a control, in per cent) in test [1] is 0.68%; in test [2], 1.58%; in test [3], 0.34%.

Take `O=C(NC1CCC(CN2CCC(c3c[nH]c4ccccc34)CC2)CC1)c1csc(-c2ccc(C(F)(F)F)cc2Cl)n1` (centres undefined): the inhibition in test [1] worked out at 10.1%; in test [2], 9.77%; in test [3] it was 10.2%.

In the case of `COc1cccc(CC(C)NCC(O)c2cccc(Cl)c2)c1` (centres undefined), the values for the inhibition in test [1], in test [2] and in test [3] were 0.74%, 2.67% and 1.92%, respectively.

Turning to `N#Cc1c(Cl)cccc1Oc1ccc(S(=O)(=O)NC2CCC(CN3CCC(c4c[nH]c5ccccc45)CC3)CC2)cc1` (centres undefined), the inhibition is 0.9% and 1.4% in test [1]; 1.87% and 1.07% in test [2]; 0.19% and -0.57% in test [3].

With `CCOC(C(=O)OCC1CCCN1C)(c1ccccc1)c1ccccc1` (centres undefined), the inhibition in test [1] is 1.35%; in test [2], -0.09%; in test [3] it was 0.01%.

As for `CC(C)CNCc1ccc(-c2cccc(CN(C(=O)NC3CCCCC3)C3CCN(Cc4ccccc4)CC3)c2)cc1`, the inhibition was 0.87% in test [1], -0.07% in test [2] and 3.1% in test [3].

With `Cc1ccc2[nH]cc(C3CCN(CC4CCC(NC(=O)/C=C/c5ccc(Cl)c(Cl)c5)CC4)CC3)c2c1` (centres undefined), the inhibition in test [1] was 4.11% and 12%; in test [2], 3.18% and 11.1%; in test [3] it was -1.76% and 10.5%.

Consider `CN1CC=C(c2c[nH]c3ccc(Br)cc23)CC1`, for which the inhibition was 1.93% in test [1], 0.19% in test [2] and -0.72% in test [3].

With `CCCCCCc1cc(O)c2c3c(c(=O)oc2c1)CCN(C)C3`, the inhibition in test [1] worked out at 7.26%; in test [2], 4.97%; in test [3], 6.76%.

With `Cc1cccc(N2CCN(Cc3cc(Cl)ccc3O)CC2)c1C`, the inhibition was found to be 0.93% in test [1], 1.18% in test [2] and 3.25% in test [3].

In the case of `CC(=O)Nc1ccc(OCCN(CC(C)(C)C)c2ccc(C#N)c(C(F)(F)F)c2)c(Cl)c1`, the inhibition in test [1] was found to be 4.2%; in test [2], 5.82%; in test [3] it was 3.22%.

For the compound `CNC(=O)c1ccc2[nH]cc(C3CCN(CC4CCN(C(=O)/C=C/c5ccc(Cl)c(Cl)c5)CC4)CC3)c2c1`, the inhibition in test [1] is 1.1%; in test [2], -0.15%; in test [3] it was 0.08%.

For the compound `O=C(Nc1ccc(CN2CCC(c3c[nH]c4ccc(O)cc34)CC2)cc1)c1ccc(-c2ccccc2)cc1`, the figures for the inhibition in test [1], in test [2] and in test [3] were 5.73%, 3.85% and 5.18%, respectively.

Consider `CN(c1cc(NC(=O)c2ccc(F)cc2)ccn1)C1CCN(Cc2cccc(O)c2)CC1`, for which the inhibition in test [1] was 2.68%; in test [2], 4.98%; in test [3] it was 6.32%.

`Cc1cc(O)cc2c(C3CCN(CC4CCC(NC(=O)/C=C/c5ccccc5Cl)CC4)CC3)c[nH]c12` (centres undefined): the inhibition is 4.47% in test [1], 4.35% in test [2] and 3.52% in test [3].

Regarding `CNCC(O)c1cc(Cl)c(Cl)cc1C` (centres undefined), the inhibition in test [1] was 1.72%; in test [2] it was 0.44%; in test [3] it was -1.56%.

In the case of `CCCCc1ccc2[nH]cc(C3=CCN(C)CC3)c2c1Br`, the inhibition in test [1] is 0.79%; in test [2] it was -0.14%; in test [3] it was 2.44%.

Turning to `COc1ccc(C(=O)c2ccc3[nH]cc(C4=CCN(C)CC4)c3c2)cc1`, the figures for the inhibition in test [1], in test [2] and in test [3] were -0.74%, -1.41% and 0.07%, respectively.

For `COCC(=O)N(Cc1cccc(-c2ccc(CNCCc3ccccc3)cc2)c1)C1CCN(Cc2ccccc2)CC1`, the inhibition in test [1] is 3.83%; in test [2], 5.42%; in test [3], 2.98%.

In the case of `CC(NC(C)(C)C)C(O)c1ccc(Cl)c(C(F)(F)F)c1` (centres undefined), the inhibition in test [1] was determined as 1.86%; in test [2], 0.38%; in test [3], 1.11%.

For the compound `COc1ccc(CC(C)NCC(O)c2cccc(C(F)(F)F)c2)cc1F` (centres undefined), the inhibition came to 1.15% in test [1], 1.15% in test [2] and 0.11% in test [3].

As for `Cc1ccc(CC(C)NC[C@H](O)c2cccc(Cl)c2)cc1` (some centres undefined), the inhibition in test [1] was 1.71% and 1.19%; in test [2], 0.19% and 1.01%; in test [3] it was 1.47% and 1.06%.

For `Cc1cccc2c(C3CCN(CC4CCC(NC(=O)/C=C/c5ccc(Cl)c(Cl)c5)CC4)CC3)c[nH]c12` (centres undefined), the inhibition in test [1] was determined as 10.9%; in test [2], 9.79%; in test [3], 8.09%.

With `COc1ccc(OC)c(C(O)C(C)NCc2cc(Cl)ccc2O)c1` (centres undefined), the inhibition in test [1] was found to be 0.78%; in test [2] it was 1.14%; in test [3], 1.94%.

Take `CCC(C)(C)NC(C)C(O)c1ccc(C(F)(F)F)cc1` (centres undefined): the inhibition in test [1] is -0.19%; in test [2], 0.51%; in test [3], -0.15%.

For `O=C(/C=C/c1ccc(Cl)c(Cl)c1)NCCC1CCC(N2CCC(c3c[nH]c4ccc(O)cc34)CC2)CC1` (centres undefined), the inhibition in test [1] was 0.48%; in test [2] it was 3.87%; in test [3], 1.36%.

In the case of `O=C(/C=C/c1ccc(F)c(C(F)(F)F)c1)N1CCC(CN2CCC(c3c[nH]c4ccccc34)CC2)CC1`, the inhibition in test [1] was determined as 0.7%; in test [2] it was 0.53%; in test [3] it was 0.74%.

Turning to `CCCCCCC(C)(C)c1cc(O)c2c3c(c(=O)oc2c1)CCN(Cc1ccccc1)C3`, the inhibition in test [1] was found to be 3.18%; in test [2] it was 4.84%; in test [3], 8.58%.

`Cc1cc(CN2CCN(CCOC(c3ccccc3)c3ccccc3)CC2)ccc1O`: the figures for the inhibition in test [1], in test [2] and in test [3] were 16%, 13.2% and 13.6%, respectively.

For `CC[C@H]1CN2CC[C@@H]1C[C@H]2[C@H](O)c1cc(N2CCC(O)(c3ccc(Cl)cc3)CC2)nc2ccc(OC)cc12`, the inhibition in test [1] was 6.73%; in test [2], 1.34%; in test [3] it was 2.62%.

With `O=C1c2ccccc2CCC1CCN1CC=C(c2c[nH]c3ccccc23)CC1` (centres undefined), the values for the inhibition in test [1], in test [2] and in test [3] were 2.89%, 3.52% and 3.16%, respectively.

Regarding `Cc1cc(C(=O)NC2CCN(CC3(c4ccc(Cl)cc4)CCC3)CC2)on1`, the results for the inhibition in test [1], in test [2] and in test [3] were 0.83%, -0.05% and 0.13%, respectively.

With `CC1(C)CCCN(C(=O)Cc2ccc3c(c2)CCCC3)C1CN1CC=CC1` (centres undefined), the results for the inhibition in test [1], in test [2] and in test [3] were 8.1%, 8.82% and 8.93%, respectively.
